Hit rate of the full screen: of about 5,500 compounds, about 2,000 (36%) were called active. Another 18% or so got no clear call; they are omitted. Rule as the data show it: active = normalized growth mostly below about 0.91 (no sharp cut-off); inconclusive = no clear call, values can overlap the other calls; inactive = mostly above about 0.92. The list shows a part of the results.
Assay: chemical genetic growth profiling, strain panel (AID 1159580);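 also: tested at 20 µM; growth read once vehicle control cultures reached saturation at 30 °C; 1 = growth at the plate median or of vehicle wells; lower values mean less growth of the strain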
Details: S. cerevisiae deletion strains, growth OD

Measured: normalized growth

CC12CCC3C4CCC(=O)C=C4CCC3C1CCC2=O (configuration not stated)
active: locus YLR039C, strain RIC1, hits give low values 0.786 | locus YLR262C, strain YPT6, hits give low values 0.737
inactive: locus YAL013W, strain DEP1, hits give low values 1.01 | locus YBR229C, strain ROT2, hits give low values 1.01 | locus YDL101C, strain DUN1, hits give low values 1 | locus YDR150W, strain NUM1, hits give low values 0.995 | locus YEL061C, strain CIN8, hits give low values 1.01 | locus YGR078C, strain PAC10, hits give low values 1.01 | locus YGR229C, strain SMI1, hits give low values 1.01 | locus YHR030C, strain SLT2, hits give low values 0.898 | locus YHR087W, strain rtc3, hits give low values 1.03 | locus YJR043C, strain POL32, hits give low values 1.02 | locus YJR075W, strain HOC1, hits give low values 1.02 | locus YLR058C, strain SHM2 (second series), hits give low values 1.01 | locus YLR085C, strain ARP6, hits give low values 1.02 | locus YML094W, strain GIM5, hits give low values 0.994 | locus YMR219W, strain ESC1, hits give low values 1.01 | locus YMR263W, strain SAP30, hits give low values 0.999 | locus YMR307W, strain GAS1, hits give low values 0.989 | locus YNL153C, strain GIM3, hits give low values 0.991 | locus YNL298W, strain CLA4 (second series), hits give low values 1.01 | locus YNL322C, strain KRE1, hits give low values 1.02 | locus YNR030W, strain Alg12, hits give low values 0.998 | locus YOL006C, strain TOP1, hits give low values 0.971 | locus YPL055C, strain LGE1, hits give low values 1.02 | locus YPL241C, strain CIN2, hits give low values 1.01 | locus YPR135W, strain CTF4, hits give low values 0.897
